Measurements taken from PubChem BioAssay AID1942 (Johns Hopkins Ion Channel Center, 2009).
About 580 (24%) of roughly 2,400 compounds were called active. A selection follows. Unmarked numbers belong to inactive results.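 The calls were made as follows: active = activity change at or above the mean plus 3 SD of buffer wells without dofetilide, per plate; inactive = the rest.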

Molecular target: Potassium voltage-gated channel subfamily KQT member 2 (Rattus norvegicus) (UniProt O88943)
Assay: KCNQ2 potentiation in CHO cells – cell-based, FluxOR thallium flux, counter-screen for hERG block protector project, confirmation (AID 1942);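 also: normalized value minus buffer-control mean plus three SD of buffer wells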
Settings: FluxOR thallium flux fluorescence, at 10 µM, hits give high values

Chain of Potassium voltage-gated channel subfamily KQT member 2 (Rattus norvegicus) (O88943 whole entry, looked up): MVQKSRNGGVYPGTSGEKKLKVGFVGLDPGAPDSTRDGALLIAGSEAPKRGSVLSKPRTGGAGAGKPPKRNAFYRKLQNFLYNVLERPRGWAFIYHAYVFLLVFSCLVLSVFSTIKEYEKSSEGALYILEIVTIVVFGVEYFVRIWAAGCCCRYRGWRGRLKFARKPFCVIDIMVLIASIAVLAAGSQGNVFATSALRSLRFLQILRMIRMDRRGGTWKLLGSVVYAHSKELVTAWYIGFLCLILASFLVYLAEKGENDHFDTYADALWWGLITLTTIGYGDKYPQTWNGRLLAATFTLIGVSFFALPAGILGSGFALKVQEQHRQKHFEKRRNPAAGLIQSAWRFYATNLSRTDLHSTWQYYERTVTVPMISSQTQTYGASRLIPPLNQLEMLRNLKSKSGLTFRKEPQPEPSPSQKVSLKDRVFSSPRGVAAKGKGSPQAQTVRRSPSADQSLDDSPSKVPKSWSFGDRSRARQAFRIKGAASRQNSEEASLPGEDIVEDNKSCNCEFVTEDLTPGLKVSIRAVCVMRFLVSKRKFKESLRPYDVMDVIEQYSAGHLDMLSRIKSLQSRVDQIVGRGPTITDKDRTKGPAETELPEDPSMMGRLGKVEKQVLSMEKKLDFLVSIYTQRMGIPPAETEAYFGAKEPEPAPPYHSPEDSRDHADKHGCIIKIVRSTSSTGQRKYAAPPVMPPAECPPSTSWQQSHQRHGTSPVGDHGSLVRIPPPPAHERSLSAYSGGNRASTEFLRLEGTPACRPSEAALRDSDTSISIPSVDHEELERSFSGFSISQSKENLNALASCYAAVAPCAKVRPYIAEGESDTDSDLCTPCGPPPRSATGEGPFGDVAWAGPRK

First: Cc1csc2ncc(C(=O)N3c4ccccc4CC3C)c(=O)n12 (stereo not given)
Second: CC1Cc2cc(S(=O)(=O)NCc3ccccc3)ccc2N1C(=O)C1CCC1 (stereo not given)
The activity change, less the hit threshold of the first is higher: -9.8% for the first, -20.4% for the second.

Compared with `CNC(=O)c1[nH]cnc1C(=O)Nc1ccccn1`, `Cc1cccc(C(=O)NNC(=S)NC(=O)c2ccccc2)c1` is higher in activity change, less the hit threshold: -9.6% for the first, -4.5% for the second.

Compared with `Cc1cc(S(=O)(=O)NCC(C)C)ccc1OCC(=O)NCc1ccccn1`, `O=C(CN(C(=O)CNS(=O)(=O)c1ccc(F)cc1)c1cccc(F)c1)NCC1CCCO1` (stereo not given) is higher in activity change, less the hit threshold: -21.1% for the first, -19% for the second.

Going from `CCOc1cc(Br)c(C(=O)O)cc1OC` to `O=C(COc1ccc(Br)cc1Cl)NC(=S)N1CCc2ccccc21`, the activity change, less the hit threshold falls from -13.8% to -14.2%.

Compared with `OC(CCN1CCOCC1)c1ccccc1` (stereo not given), `Cc1ccc(-c2nc(CS(=O)(=O)CC(=O)NCCN3CCOCC3)c(C)o2)cc1` is higher in activity change, less the hit threshold: -33.4% for the first, -12.6% for the second.

Compared with `Cc1nonc1OCCNc1ccc([N+](=O)[O-])cc1`, `O=[N+]([O-])c1ccc(-c2ccc(/C=N/n3cnnc3)o2)c(Br)c1` is lower in activity change, less the hit threshold: -8.5% for the first, -11.4% for the second.

First: Cc1ccc2nc(-c3ccccn3)cc(C(=O)NC3CCN(C)CC3)c2c1
Second: Cc1cccc(OCC(=O)NC(=S)N2CCCc3ccccc32)c1
The activity change, less the hit threshold of the first is higher: -23.8% for the first, -23.9% for the second.

First: CS(=O)(=O)c1sc(C(=O)NC(=S)Nc2ccc(OC(F)(F)F)cc2)c2c1C=CCC2
Second: COC(=O)c1ccc(Oc2ccc(S(=O)(=O)N3CCCCC3)cc2N)cc1
The activity change, less the hit threshold of the first is higher: -11% for the first, -21% for the second.

Going from `O=C(COc1ccc(Cl)cc1Cl)NC(=S)N1CCCc2ccccc21` to `O=C(NC(=S)N1CCCc2ccccc21)c1ccccc1`, the activity change, less the hit threshold rises from -13.8% to -7.9%.

First: O=C(Nc1cccn(Cc2c(Cl)cccc2Cl)c1=O)c1ccccc1Cl
Second: O=C(O)c1ccccc1NC(=O)c1cc2ccccc2oc1=O
The activity change, less the hit threshold of the first is lower: -24.1% for the first, -5.1% for the second.

First: Cc1ccc(C(=O)NC(=S)N2CCN(c3cc(C)ccc3C)CC2)cc1
Second: COc1ccc(C)cc1NC(=O)Nc1ccc(C(=O)N2CCCC2)cc1
The activity change, less the hit threshold of the first is higher: -8.7% for the first, -13.8% for the second.

First: CC1(C)CC(NC(=O)c2ccc(Cl)cc2Cl)CC(C)(C)N1
Second: CC(=O)n1nc(-c2ccncc2)nc1SCC(=O)Nc1cccc(Cl)c1
The activity change, less the hit threshold of the first is lower: -23.3% for the first, -21.7% for the second.

Going from `Cc1ccc(NC(=O)CSc2nnc(-c3cccnc3)n2-c2ccc(C)cc2)cc1` to `O=C(CSc1cccc2cccnc12)N/N=C/c1cccnc1`, the activity change, less the hit threshold falls from -17.2% to -18.6%.

Compared with `CCCN1Cc2cccc(C(=O)NCc3cccs3)c2C1=O`, `Cc1ccccc1NC(=O)CSc1ccsc1[N+](=O)[O-]` is lower in activity change, less the hit threshold: -23.8% for the first, -24.3% for the second.

Going from `OC(CNCCc1ccc(C(F)(F)F)cc1)COc1cccc2ccccc12` (stereo not given) to `S=C(Nc1ccccc1)Nc1nc2ccccc2n1CCOc1ccccc1`, the activity change, less the hit threshold rises from -39.6% to -19.7%.

Compared with `CN1C(=O)CSc2ccc(NC(=O)N3CCc4ccccc43)cc21`, `O=C(c1ccccc1)N1CCc2ccccc21` is higher in activity change, less the hit threshold: -21.5% for the first, -14.8% for the second.

First: O=C(O)CC1S/C(=N/N=C/c2ccc(-c3ccccc3[N+](=O)[O-])o2)NC1=O (stereo not given)
Second: O=C1c2ccccc2C(=O)N1CCc1nc(-c2ccccn2)no1
The activity change, less the hit threshold of the first is lower: -23.4% for the first, -15.6% for the second.

First: CCCc1nnc(NC(=O)CN2CCOCC2)s1
Second: Cc1ccccc1-c1nnn(CC(=O)NCc2ccc3c(c2)OCO3)n1
The activity change, less the hit threshold of the first is higher: -18.7% for the first, -24.5% for the second.

Going from `Cc1cc(F)ccc1NC(=O)C1CCN(C(=O)Nc2ccccc2)CC1` to `Cc1ccc(SCc2ccc(C(=O)N3CCCC3)cc2)cc1`, the activity change, less the hit threshold rises from -20.3% to -13.9%.

Compared with `Cc1ccc(NC(=O)CN2C(=O)S/C(=C\c3cccn3-c3cccc(C(=O)O)c3)C2=O)c(C)c1`, `Cc1ccc(NC(=O)CCc2nc3sc4c(c3c(=O)[nH]2)CCCC4)c(Br)c1` is higher in activity change, less the hit threshold: -17.1% for the first, -14.8% for the second.

With `Cc1cc(C)n(-c2nc(NCCCN(C)C)c3c4c(sc3n2)CCCC4)n1` the activity change, less the hit threshold was -15.9%.

In the case of `CC(Oc1ccc(Cl)cc1Cl)C(=O)NC(=S)N1CCc2ccccc21` (stereo not given), the activity change, less the hit threshold is reported as 24.1% (active).
For `O=C(COc1ccccc1)NC(=S)N1CCc2ccccc21`, the activity change, less the hit threshold was 2.7% (active).
In the case of `Cc1cccc(C(=O)NC(=S)N2CCc3ccccc3C2)c1`, the activity change, less the hit threshold is reported as 20.8% (active).
`CC1(C)CC2CC(C)(CN2C(=S)NC(=O)c2ccccc2Cl)C1` (stereo not given) was tested, and the activity change, less the hit threshold was 23.3% (active).
In the case of `O=C(NC(=S)N1CCc2ccccc21)c1ccccc1Br`, the activity change, less the hit threshold is reported as 105% (active).
With `O=C(NC(=S)N1CCc2ccccc21)c1ccccc1Cl` the activity change, less the hit threshold was 65.2% (active).
With `O=C(NC(=S)N1CCc2ccccc21)c1ccccc1` the activity change, less the hit threshold was 38.5% (active).
With `Cc1cc(C)c(C(=O)c2ccc(C(=O)N3CCCCC3)cc2)c(C)c1` the activity change, less the hit threshold was 9.9% (active).
In the case of `Cc1cc(C)n(-c2nc3sc4c(c3c(=O)[nH]2)CCCC4)n1`, the activity change, less the hit threshold is reported as 6.2% (active).
